Reference: PubChem BioAssay (Tox21)
Records with an inconclusive call do not appear. A call without a number means that no potency is given here. Active and inactive are the calls of the source. Unless noted, calls follow the shape of the dose curve; as a rule, active = well fitted curve in the direction sought with a large enough effect in the repeat runs; inconclusive = weak or mixed curves; inactive = no such curve, though single readings can be large; an effect the other way counts as inactive or inconclusive.

Legend:
[1] = A CellTox Green Cytotoxicity Assay to monitor cytotoxicity in HEK293 cells - 32 hour (AID 1224881); also: nearly all actives have a fitted effect of over 40% in size
How it was run: (§1)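 Read-out: fluorescence of a cell-impermeant cyanine dye staining DNA of dead cells, proportional to cytotoxicity. HEK293, 600 cells/well with reagent, compound (23 nL DMSO) added after 5 h; reads at 0, 8, 16, 24, 32, 40 h.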

[2] = A CellTox Green Cytotoxicity Assay to monitor cytotoxicity in HepG2 cells - 0 hour (AID 1224882); also: nearly all actives have a fitted effect of over 35% in size
How it was run: (§2)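 HepG2, 600 cells/well premixed w/ CellTox Green; 5 h settle, 37 C/5% CO2; pintool cpd add (DMSO); 37 C, 40 h; fluorescence read at 0, 8, 16, 24, 32, 40 h.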

[3] = A CellTox Green Cytotoxicity Assay to monitor cytotoxicity in HEK293 cells - 8 hour (AID 1224884); also: nearly all actives have a fitted effect of over 35% in size
How it was run: as §1

[4] = qHTS RealTime-Glo MT Cell Viability Assay in HepG2 cells - 16 hour (AID 1224885); also: nearly all actives have a fitted effect of over 50% in size
How it was run: (§3)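 Viability was tracked continuously by NanoLuc luminescence from prosubstrate reduced by living HepG2 cells, at successive time points over 40 h of compound exposure. Cells with reagent were preincubated 5 h at 37 °C before compound addition.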

[5] = qHTS RealTime-Glo MT Cell Viability Assay in HEK293 cells - 8 hour (AID 1224887); also: nearly all actives have a fitted effect of over 50% in size; also: potency is read from the fitted curve at half-maximal effect
How it was run: (§4)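 Luminescence readout at each listed time point; HEK293, 600 cells/well, RealTime-Glo MT reagent added with cells; compounds pinned (23 nL in DMSO) after 5 h at 37 C; continuous culture at 37 C.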

[6] = A CellTox Green Cytotoxicity Assay to monitor cytotoxicity in HEK293 cells - 16 hour (AID 1224888); also: nearly all actives have a fitted effect of over 35% in size; also: potency is read from the fitted curve at half-maximal effect
How it was run: as §1

[7] = qHTS RealTime-Glo MT Cell Viability Assay in HepG2 cells - 0 hour (AID 1224889); also: nearly all actives have a fitted effect of over 50% in size; also: potency is read from the fitted curve at half-maximal effect
How it was run: as §3

[8] = A CellTox Green Cytotoxicity Assay to monitor cytotoxicity in HepG2 cells - 8 hour (AID 1224890); also: nearly all actives have a fitted effect of over 45% in size
How it was run: as §2

[9] = qHTS assay to identify small molecule antagonists of the estrogen receptor alpha (ER-alpha) signaling pathway using the BG1 cell line in the presence of 0.1 nM 17-beta-estradiol - cell viability counter screen (AID 1259241); also: nearly all actives have a fitted effect of over 40% in size
How it was run: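 Estradiol-stimulated (0.1 nM) VM7Luc4E2 cells exposed to compounds 22 hr; viability measured by fluorescence of cleaved CellTiter-Fluor substrate after 30 min.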

[10] = qHTS assay to identify small molecule antagonists of the androgen receptor (AR) signaling pathway using the MDA cell line in the presence of 0.5 nM R1881 - cell viability counter screen (AID 1259242); also: nearly all actives have a fitted effect of over 45% in size
How it was run: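 Live-cell protease fluorescence, CellTiter-Fluor, 30 min at 37C. Cells: MDA-kb2, 3,000/well, preincubated 5 hr. Compounds plus 0.5 nM R1881 final, 16 hr, 37C, 0% CO2.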

[11] = target: Estrogen receptor (Homo sapiens) (UniProt P03372); assay: qHTS assay to identify small molecule antagonists of the estrogen receptor alpha (ER-alpha) signaling pathway using the BG1 cell line in the presence of 0.1 nM 17-beta-estradiol (AID 1259244); also: nearly all actives have a fitted effect of over 50% in size; also: potency is read from the fitted curve at half-maximal effect
How it was run: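 Luminescence after ONE-Glo (30 min, room temperature) measured ERE-luciferase activity in VM7Luc4E2 cells treated 22 h with compound and 0.1 nM final 17beta-estradiol as stimulator.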

[12] = qHTS assay to identify small molecule phospholipidosis (PLD) inducers (AID 1259344; active = well fitted curve in the direction sought with a large enough effect; an effect the other way counts as inactive or inconclusive)
How it was run: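 Image-based: LipidTOX Red pit count/intensity per well and per cell; HepG2, 24 h compound at 37 C, PFA fixation, Hoechst counterstain.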

[13] = qHTS assay to identify small molecule HDAC inhibitors - cell viability counter screen (AID 1259365)
How it was run: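 After overnight seeding at 1,500 cells per well, wild-type HCT-116 cultures took up compounds in DMSO for 2hr at 37 C. Viable cell content came from luminescence with CellTiter-Glo.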

[14] = qHTS assay to identify small molecule antagonists of the sonic hedgehog signaling (Shh) pathway - cell viability counter screen (AID 1259367); also: nearly all actives have a fitted effect of over 55% in size; also: potency is read from the fitted curve at half-maximal effect
How it was run: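 Tox21 library chemicals were tested on a Gli1-Luc NIH/3T3 clone (2,000 cells/well) stimulated by conditioned medium; viability was quantified as fluorescence from CellTiter-Fluor reagent added at 23 hr.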

[15] = qHTS RealTime-Glo MT Cell Viability Assay in HEK293 cells - 0 hour (AID 1224880); also: top concentration of the series differs between compounds; nearly all actives have a fitted effect of over 45% in size
How it was run: as §4

[16] = A CellTox Green Cytotoxicity Assay to monitor cytotoxicity in HepG2 cells - 32 hour (AID 1224883); also: nearly all actives have a fitted effect of over 50% in size; also: potency is read from the fitted curve at half-maximal effect
How it was run: as §2

[17] = qHTS RealTime-Glo MT Cell Viability Assay in HEK293 cells - 24 hour (AID 1224886); also: nearly all actives have a fitted effect of over 50% in size; also: potency is read from the fitted curve at half-maximal effect
How it was run: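 Viability tracked continuously by luminescence as live cells reduce a prosubstrate for NanoLuc; HEK293 cells preincubated 5 h, compound-treated at 37 C, and read at 0, 8, 16, 24, 32 and 40 h.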

[18] = qHTS assay to identify small molecule agonists of the sonic hedgehog signaling (Shh) pathway - cell viability counter screen (AID 1259366); also: nearly all actives have a fitted effect of over 50% in size; also: potency is read from the fitted curve at half-maximal effect
How it was run: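 Same-well cytotoxicity read. Gli1-Luc reporter 3T3 cells; compounds 24hr, 37C/5% CO2; CellTiter-Fluor fluorescence.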

[19] = qHTS assay to identify small molecule HDAC inhibitors (AID 1259364); also: potency is read from the fitted curve at half-maximal effect;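 also: wild-type HCT-116 cells with endogenous class I/II HDAC activity; nearly all actives have a fitted effect of over 45% in size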
How it was run: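 HCT-116 (wild type), 1,500 cells/well, overnight; compound 2 hr 37C 5% CO2; HDAC-Glo I/II reagent 30 min RT; luminescence readout.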

[20] = target: Androgen receptor (Homo sapiens) (UniProt P10275); assay: qHTS assay to identify small molecule antagonists of the androgen receptor (AR) signaling pathway using the MDA cell line in the presence of 0.5 nM R1881 (AID 1259243); also: nearly all actives have a fitted effect of over 50% in size
How it was run: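 MDA-kb2, MMTV-luc (AR/GR elements); 3,000 cells/well; cpd + 0.5 nM R1881 final; 16 hr 37C, 0% CO2; ONE-Glo 30 min RT; luminescence.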

Estrogen receptor (Homo sapiens), sequence (P03372 whole entry, looked up): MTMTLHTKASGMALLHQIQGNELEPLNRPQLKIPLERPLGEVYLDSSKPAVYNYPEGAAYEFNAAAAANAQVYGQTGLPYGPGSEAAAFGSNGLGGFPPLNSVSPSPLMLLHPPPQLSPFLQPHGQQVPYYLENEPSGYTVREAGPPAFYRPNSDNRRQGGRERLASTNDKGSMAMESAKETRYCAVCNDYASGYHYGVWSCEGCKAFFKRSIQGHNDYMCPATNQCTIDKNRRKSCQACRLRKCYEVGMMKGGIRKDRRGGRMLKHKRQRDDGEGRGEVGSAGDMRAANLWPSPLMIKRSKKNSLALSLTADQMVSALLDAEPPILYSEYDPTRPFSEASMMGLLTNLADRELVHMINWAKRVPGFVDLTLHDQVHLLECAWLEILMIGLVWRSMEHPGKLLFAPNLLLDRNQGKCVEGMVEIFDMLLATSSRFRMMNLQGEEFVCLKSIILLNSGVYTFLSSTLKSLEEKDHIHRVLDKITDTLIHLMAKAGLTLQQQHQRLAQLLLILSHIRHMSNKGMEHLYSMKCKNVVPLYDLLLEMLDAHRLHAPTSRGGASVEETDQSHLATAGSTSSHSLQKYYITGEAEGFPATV
Androgen receptor (Homo sapiens), sequence (P10275 whole entry, looked up): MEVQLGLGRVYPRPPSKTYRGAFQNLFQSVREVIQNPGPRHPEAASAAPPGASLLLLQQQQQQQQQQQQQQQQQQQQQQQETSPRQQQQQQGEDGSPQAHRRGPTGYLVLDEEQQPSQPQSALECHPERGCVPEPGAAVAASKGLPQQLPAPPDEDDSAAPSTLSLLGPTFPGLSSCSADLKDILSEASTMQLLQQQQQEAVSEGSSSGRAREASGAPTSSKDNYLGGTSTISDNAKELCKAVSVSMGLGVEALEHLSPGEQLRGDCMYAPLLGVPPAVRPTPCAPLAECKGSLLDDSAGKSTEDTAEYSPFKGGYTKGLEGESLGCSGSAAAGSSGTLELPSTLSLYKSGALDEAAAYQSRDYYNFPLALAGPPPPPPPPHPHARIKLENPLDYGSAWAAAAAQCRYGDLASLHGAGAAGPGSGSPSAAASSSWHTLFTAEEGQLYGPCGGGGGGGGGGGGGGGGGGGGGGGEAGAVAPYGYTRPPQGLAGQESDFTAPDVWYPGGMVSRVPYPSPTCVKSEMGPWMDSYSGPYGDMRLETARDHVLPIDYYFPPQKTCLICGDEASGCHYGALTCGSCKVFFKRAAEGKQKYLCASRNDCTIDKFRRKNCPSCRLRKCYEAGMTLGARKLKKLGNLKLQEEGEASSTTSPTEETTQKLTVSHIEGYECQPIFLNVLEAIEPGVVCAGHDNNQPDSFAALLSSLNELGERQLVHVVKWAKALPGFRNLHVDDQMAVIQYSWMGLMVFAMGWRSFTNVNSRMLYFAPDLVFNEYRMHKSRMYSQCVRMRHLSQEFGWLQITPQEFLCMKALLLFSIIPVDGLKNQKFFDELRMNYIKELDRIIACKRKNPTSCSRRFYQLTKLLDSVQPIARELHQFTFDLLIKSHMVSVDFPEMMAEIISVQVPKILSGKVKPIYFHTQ

| Structure (SMILES) | Potency [1] | Potency [2] | Potency [3] | outcome [4] | Potency [5] | Potency [6] | Potency [7] | Potency [8] | Potency [9] | outcome [10] | Potency [11] | outcome [12] | outcome [13] | Potency [14] | outcome [15] | Potency [16] | Potency [17] | Potency [18] | Potency [19] | Potency [20] |
| --- | --- | --- | --- | --- | --- | --- | --- | --- | --- | --- | --- | --- | --- | --- | --- | --- | --- | --- | --- | --- |
| CC1(C)O[C@@H]2C[C@H]3[C@@H]4CCC5=CC(=O)CC[C@]5(C)[C@@]4(F)[C@@H](O)C[C@]3(C)[C@]2(C(=O)CCl)O1 | inactive | inactive | inactive | inactive | inactive | inactive | 5.35 µM (active) | inactive | inactive | inactive | inactive | inactive | inactive | inactive |  |  |  |  |  |  |
| CC(C)=CCC[C@](C)(O)[C@@H]1CC=C(C)CC1 |  |  | inactive | inactive | inactive | inactive | inactive |  | inactive | inactive |  |  | inactive | inactive | inactive | 43.6 µM (active) | inactive | inactive |  |  |
| CC1=NN(c2cc(Cl)c(S(=O)(=O)O)cc2Cl)C(=O)C1N=Nc1ccc(S(=O)(=O)O)cc1 (centres undefined) | inactive | inactive | inactive | inactive | inactive | inactive |  |  |  |  |  |  | inactive |  |  |  | inactive |  | 27.3 µM (active) |  |
| Cc1ccc(C(C)C)cc1O |  | inactive | inactive | inactive | inactive | inactive |  |  | inactive | inactive |  |  | inactive | inactive | inactive |  | inactive | inactive | inactive |  |
| COc1ccc2nc(NC(=O)Nc3ccccc3)sc2c1 |  |  | inactive | inactive |  | inactive |  | inactive | inactive | inactive |  | inactive | inactive | inactive | inactive |  | 4.77 µM (active) | inactive | 3.35 µM (active) |  |
| O=C1CCCCCCCCCCC(=O)OCCO1 | inactive |  | inactive | inactive |  | inactive | inactive |  | inactive | inactive | inactive |  | inactive | inactive | inactive | 24.5 µM (active) | inactive | inactive | inactive |  |
| C=CC1CO1 (centres undefined) | inactive |  | inactive |  | inactive | inactive | inactive | inactive | inactive | inactive |  |  | inactive | inactive | inactive | inactive | inactive | inactive | inactive |  |
| OCCN(CCO)CCN(CCO)CCO | inactive |  | inactive |  | inactive | inactive | inactive |  | inactive | inactive | inactive |  | inactive | inactive | inactive | inactive | inactive | inactive |  | inactive |
| CCC(=O)c1ccc2c(c1)N(CCCN(C)C)c1ccccc1S2 | inactive |  | inactive |  | 9.52 µM (active) | inactive |  | inactive |  | inactive |  |  | inactive | inactive | inactive |  | 10.7 µM (active) | inactive | inactive |  |
| O=C1Nc2ccc([N+](=O)[O-])cc2C1=O | inactive | inactive | inactive | inactive |  | inactive |  | inactive | inactive | inactive |  |  | inactive | inactive |  | inactive |  | inactive | inactive |  |
| c1ccc(CN(CC2=NCCN2)c2ccccc2)cc1 | inactive |  | inactive |  | inactive | inactive | inactive | inactive | inactive | inactive | inactive | inactive | inactive | inactive | inactive |  | inactive | inactive |  |  |
| CC/C=C\CCOC(=O)CCCCC |  |  |  |  | inactive | inactive |  |  | inactive | inactive | inactive |  | inactive | inactive | inactive |  | inactive | inactive | inactive |  |
| CCOC(=O)COc1ccc2c(c1)CC(NCC(O)c1cccc(Cl)c1)CC2 (centres undefined) |  | inactive |  | inactive |  |  |  |  |  | inactive |  |  | inactive | 27.5 µM (active) |  |  | inactive | 21.9 µM (active) | inactive |  |
| Nc1ccc2ccccc2c1S(=O)(=O)O | inactive |  | inactive | inactive | inactive | inactive |  | inactive | inactive | inactive |  |  | inactive | inactive | inactive | inactive | inactive | inactive | inactive |  |
| CCCN(CCC)C(=O)C(CCC(=O)O)NC(=O)c1ccccc1 (centres undefined) | inactive |  | inactive | inactive | inactive | inactive |  | inactive | inactive | inactive |  | inactive | inactive | inactive | inactive | inactive | inactive | inactive |  |  |
| CC(C)(CO)[C@@H](O)C(=O)NCCC(=O)O | inactive |  | inactive | inactive | inactive | inactive |  | inactive | inactive | inactive | inactive | inactive | inactive | inactive | inactive | inactive | inactive | inactive | inactive |  |
| Cc1c[nH]c(=S)[nH]c1=O | inactive |  | inactive | inactive | inactive | inactive | inactive | inactive | inactive | inactive | inactive |  | inactive | inactive | inactive |  | inactive | inactive | inactive |  |
| CN1CCN(c2c(F)cc3c(=O)c(C(=O)O)cn(CCF)c3c2F)CC1 |  | inactive |  | inactive | inactive | 5.35 µM (active) | inactive | inactive | inactive | inactive | inactive | inactive | inactive | inactive | inactive | inactive | inactive | inactive | inactive |  |
| CCCCNC(=S)NCCCC | inactive |  | inactive |  | inactive | inactive |  | inactive | inactive | inactive | inactive |  | inactive | inactive | inactive | inactive | inactive |  |  |  |
| ICCc1ccccc1 |  | inactive | inactive | inactive | inactive | inactive | inactive | inactive | inactive | inactive | 67.2 µM (active) |  | inactive |  | inactive | inactive | inactive |  | inactive |  |
